In PubChem BioAssay (NCI):
About 79,000 compounds went through this panel and 15% of them were active in at least one assay; those are over-represented in the sample as a whole. Calls of active or inactive are those of the source. Rule as the data show it: active = growth inhibition above about 70%; inactive = the rest.

Tests used:
[1] = NCI Yeast Anticancer Drug Screen. Data for the mlh1 strain (AID 171);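 also: 0% = growth of vehicle-treated control cultures of the same strain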; conditions: S. cerevisiae mlh1 strain growth inhibition, stronger effect = higher value
Procedure, shortened: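 Vehicle-normalised growth inhibition of a repair- or checkpoint-altered yeast strain following compound treatment.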

[2] = NCI Yeast Anticancer Drug Screen. Data for the sgs1 strain (AID 173);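 also: 0% = growth of vehicle-only control cultures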; conditions: S. cerevisiae sgs1 mutant, stronger effect = higher value
Procedure, shortened: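 Screen format: yeast with repair or checkpoint alterations, compound exposure, growth read relative to vehicle.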

[3] = NCI Yeast Anticancer Drug Screen. Data for the mlh1 rad18 strain (AID 175); conditions: S. cerevisiae mlh1 rad18 strain growth inhibition, stronger effect = higher value
Procedure, shortened: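 Vehicle-treated cultures served as the reference for growth inhibition in a yeast strain carrying DNA damage repair alterations exposed to each compound.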

[4] = NCI Yeast Anticancer Drug Screen. Data for the rad18 strain (AID 177); conditions: S. cerevisiae rad18 mutant growth inhibition, stronger effect = higher value
Procedure, shortened: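 Test articles were incubated with altered yeast defective in DNA damage repair. Results are given as inhibition of growth versus vehicle.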

[5] = NCI Yeast Anticancer Drug Screen. Data for the wt1 strain (AID 149);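 also: 0% = growth of vehicle-treated wt1 cultures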; conditions: S. cerevisiae wt1 strain (SPY 50644) growth inhibition, stronger effect = higher value
Procedure, shortened: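 wt1 yeast, compound-treated; % growth inhibition vs vehicle control.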

[6] = NCI Yeast Anticancer Drug Screen. Data for the rad50EPP+ strain (AID 151);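 also: 0% = growth of vehicle-treated control cultures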; conditions: S. cerevisiae rad50 mutant strain, stronger effect = higher value
Procedure, shortened: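 In this screen, rad50EPP+ yeast were exposed to compounds. Growth inhibition was scored against vehicle-treated controls.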

[7] = NCI Yeast Anticancer Drug Screen. Data for the mgt1 strain (AID 153); conditions: S. cerevisiae mgt1 mutant growth inhibition, stronger effect = higher value
Procedure, shortened: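 mgt1 strain exposed; growth vs vehicle control recorded as inhibition.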

[8] = NCI Yeast Anticancer Drug Screen. Data for the rad50 strain (AID 155);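 also: 0% = growth of vehicle-only cultures of the same strain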; conditions: S. cerevisiae rad50 strain growth inhibition, stronger effect = higher value
Procedure, shortened: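 Genetically altered yeast (DNA repair pathway); compound treatment; growth inhibition vs vehicle ctrl.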

[9] = NCI Yeast Anticancer Drug Screen. Data for the mec2-1 strain (AID 157); conditions: S. cerevisiae mec2-1 strain, stronger effect = higher value
Procedure, shortened: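 Vehicle-treated cultures served as reference for growth inhibition of compound-exposed mec2-1 yeast.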

[10] = NCI Yeast Anticancer Drug Screen. Data for the rad14 strain (AID 159);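 also: 0% = growth of vehicle-treated control cultures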; conditions: S. cerevisiae rad14 strain growth inhibition, stronger effect = higher value
Procedure, shortened: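 Test compounds were applied to a repair-deficient yeast strain. Its growth was then compared with that of cultures given vehicle alone, and inhibition was expressed relative to those controls.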

[11] = NCI Yeast Anticancer Drug Screen. Data for the sgs1 mgt1 strain (AID 161);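 also: 0% = growth of cultures given vehicle only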; conditions: S. cerevisiae sgs1 mgt1 strain, stronger effect = higher value
Procedure, shortened: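 Mutant yeast exposed to compound; growth scored against vehicle-only wells.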

[12] = NCI Yeast Anticancer Drug Screen. Data for the CLN2oe strain (AID 163);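 also: 0% = growth of vehicle-only control cultures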; conditions: S. cerevisiae CLN2oe strain, stronger effect = higher value
Procedure, shortened: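 Inhibition relative to vehicle-treated yeast is reported. Cells: strain with genetic alteration in cell-cycle control, grown with compound.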

[13] = NCI Yeast Anticancer Drug Screen. Data for the cln2 rad14 strain (AID 165);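 also: 0% = growth equal to vehicle treated cultures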; conditions: S. cerevisiae cln2 rad14 strain, stronger effect = higher value
Procedure, shortened: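 Each compound was tested on cln2 rad14 yeast. Inhibition of growth was calculated against vehicle-exposed controls.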

[14] = NCI Yeast Anticancer Drug Screen. Data for the bub3 strain (AID 167); conditions: S. cerevisiae bub3 mutant strain, stronger effect = higher value
Procedure, shortened: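 Yeast carrying a defined mutation is treated with each compound, and growth is compared with that of vehicle-exposed cells to give inhibition.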

[15] = NCI Yeast Anticancer Drug Screen. Data for the wt2 strain (AID 169);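 also: 0% = growth of vehicle-treated yeast cultures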; conditions: S. cerevisiae wt2 strain growth inhibition, stronger effect = higher value
Procedure, shortened: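 Inhibition of yeast growth was determined after compound treatment, normalised to controls receiving only vehicle.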

[16] = at 5.0 µM (retest, dose inferred, filed as 0.5)
[17] = at 50.0 µM (retest, dose inferred, filed as 5.0)

Measured: growth inhibition

CCCCCCCCCC[Se]C#N
active: [1]; at 100.0 µM 90% | [2]; at 100.0 µM 96% | [3]; [17] 99% | [3]; at 50.0 µM 99.3% | [4]; at 100.0 µM 98%
inactive: [1]; at 1.2 µM -1% | [1]; at 3.7 µM 0% | [1]; at 11.0 µM 6% | [1]; at 33.0 µM 26% | [2]; at 1.2 µM -1% | [2]; at 3.7 µM 1% | [2]; at 11.0 µM 13% | [2]; at 33.0 µM 54% | [3]; [16] 51% | [4]; at 1.2 µM 4% | [4]; at 3.7 µM 6% | [4]; at 11.0 µM 18% | [4]; at 33.0 µM 63%

C=C[C@H]1CN2CC[C@H]1C[C@@H]2[C@@H](O)c1ccnc2ccccc12
inactive: [5]; at 1.2 µM -1% | [5]; at 3.7 µM -2% | [5]; at 11.0 µM -4% | [5]; at 33.0 µM -2% | [5]; at 100.0 µM -2% | [6]; at 1.2 µM -1% | [6]; at 3.7 µM 0% | [6]; at 11.0 µM -2% | [6]; at 33.0 µM -3% | [6]; at 100.0 µM -3% | [7]; at 1.2 µM 2% | [7]; at 3.7 µM 1% | [7]; at 11.0 µM 3% | [7]; at 33.0 µM 0% | [7]; at 100.0 µM 4% | [8]; at 1.2 µM 2% | [8]; at 3.7 µM 10% | [8]; [16] 2% | [8]; at 11.0 µM 3% | [8]; at 33.0 µM 2% | [8]; [17] 13% | [8]; at 50.0 µM -1.45% | [8]; at 100.0 µM -2% | [9]; at 1.2 µM -1% | [9]; at 3.7 µM 3% | [9]; [16] 8% | [9]; at 11.0 µM 4% | [9]; at 33.0 µM 2% | [9]; [17] 7% | [9]; at 50.0 µM -40.6% | [9]; at 100.0 µM -5% | [10]; at 1.2 µM -3% | [10]; at 3.7 µM -9% | [10]; at 11.0 µM -2% | [10]; at 33.0 µM 0% | [10]; at 100.0 µM 1% | [11]; [16] -10% | [11]; [17] -1% | [11]; at 50.0 µM -11.9% | [12]; at 1.2 µM 1% | [12]; at 3.7 µM 2% | [12]; at 11.0 µM 3% | [12]; at 33.0 µM 5% | [12]; at 100.0 µM 2% | [13]; [16] 44% | [13]; [17] 14% | [13]; at 50.0 µM 8.55% | [14]; at 1.2 µM 3% | [14]; at 3.7 µM -6% | [14]; [16] -8% | [14]; at 11.0 µM 1% | [14]; at 33.0 µM 1% | [14]; [17] -1% | [14]; at 50.0 µM -7.5% | [14]; at 100.0 µM 1% | [15]; at 1.2 µM 0% | [15]; at 3.7 µM 1% | [15]; at 11.0 µM 0% | [15]; at 33.0 µM -2% | [15]; at 100.0 µM 1% | [1]; at 1.2 µM -2% | [1]; at 3.7 µM 1% | [1]; at 11.0 µM -6% | [1]; at 33.0 µM -7% | [1]; at 100.0 µM 9% | [2]; at 1.2 µM -3% | [2]; at 3.7 µM -5% | [2]; at 11.0 µM -6% | [2]; at 33.0 µM -7% | [2]; at 100.0 µM -6% | [3]; [16] 2% | [3]; [17] 8% | [3]; at 50.0 µM 7.65% | [4]; at 1.2 µM -2% | [4]; at 3.7 µM -2% | [4]; at 11.0 µM -9% | [4]; at 33.0 µM -17% | [4]; at 100.0 µM -28%

Cc1c2ccccc2cc2ccccc12
inactive: [5]; at 1.2 µM -2% | [5]; at 3.7 µM 1% | [5]; at 11.0 µM 24% | [6]; at 1.2 µM 52% | [7]; at 1.2 µM -2% | [7]; at 3.7 µM 19% | [8]; at 1.2 µM 4% | [8]; at 3.7 µM 36% | [8]; [16] 16% | [9]; at 1.2 µM -2% | [9]; at 3.7 µM 14% | [9]; [16] 35% | [9]; at 11.0 µM 61% | [10]; at 1.2 µM 5% | [10]; at 3.7 µM 21% | [10]; at 11.0 µM 55% | [11]; [16] 34% | [12]; at 1.2 µM 9% | [12]; at 3.7 µM 29% | [13]; [16] 51% | [14]; at 1.2 µM -3% | [14]; at 3.7 µM 7% | [14]; [16] 58% | [14]; at 11.0 µM 49% | [15]; at 1.2 µM -4% | [15]; at 3.7 µM -1% | [15]; at 11.0 µM 63% | [1]; at 1.2 µM 8% | [1]; at 3.7 µM 27% | [2]; at 1.2 µM -14% | [2]; at 3.7 µM 20% | [3]; [16] 65% | [4]; at 1.2 µM 5% | [4]; at 3.7 µM 25%
active: [5]; at 33.0 µM 93% | [5]; at 100.0 µM 98% | [6]; at 3.7 µM 84% | [6]; at 11.0 µM 96% | [6]; at 33.0 µM 98% | [6]; at 100.0 µM 98% | [7]; at 11.0 µM 73% | [7]; at 33.0 µM 99% | [7]; at 100.0 µM 99% | [8]; at 11.0 µM 83% | [8]; at 33.0 µM 98% | [8]; [17] 98% | [8]; at 50.0 µM 98.3% | [8]; at 100.0 µM 98% | [9]; at 33.0 µM 99% | [9]; [17] 99% | [9]; at 50.0 µM 98.6% | [9]; at 100.0 µM 99% | [10]; at 33.0 µM 99% | [10]; at 100.0 µM 99% | [11]; [17] 99% | [11]; at 50.0 µM 98.4% | [12]; at 11.0 µM 82% | [12]; at 33.0 µM 99% | [12]; at 100.0 µM 99% | [13]; [17] 99% | [13]; at 50.0 µM 98% | [14]; at 33.0 µM 95% | [14]; [17] 99% | [14]; at 50.0 µM 98.2% | [14]; at 100.0 µM 99% | [15]; at 33.0 µM 98% | [15]; at 100.0 µM 99% | [1]; at 11.0 µM 86% | [1]; at 33.0 µM 99% | [1]; at 100.0 µM 99% | [2]; at 11.0 µM 97% | [2]; at 33.0 µM 99% | [2]; at 100.0 µM 99% | [3]; [17] 99% | [3]; at 50.0 µM 97.8% | [4]; at 11.0 µM 76% | [4]; at 33.0 µM 98% | [4]; at 100.0 µM 98%
